One assay has as its system CRL-7250. In words: Cytotoxic Profiling of Annotated Libraries Using Quantitative High-Throughput Screening (AID 1296008). Note: nearly all actives have a fitted effect of over 60% in size. To be noted: Five cell lines viability, CellTiter-Glo ATP luminescence, 48-72 h; max response: active compounds read low. The method, boiled down: (§1)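 Cells exposed to compounds for 48 or 72 hr at 37 degrees Celsius. Viability read as ATP-coupled luminescence with CellTiter-Glo after 10 min at room temperature.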
(ATP-based viability assays read luminescence as a measure of living cells.)

The next assay relates to HEK293. Described as above. Particulars: Five cell lines viability, CellTiter-Glo ATP luminescence, 48-72 h; max response: active compounds read low. The method, boiled down:
as §1

In assay [1] the test system is HaCat. The assay is described as above. To be noted: Five cell lines viability, CellTiter-Glo ATP luminescence, 48-72 h; max response: active compounds read low. The method, boiled down: as §1
For the next assay, the system named is KB-3-1. Described as above. To be noted: Five cell lines viability, CellTiter-Glo ATP luminescence, 48-72 h; max response: active compounds read low. The essentials:
as §1

The test system of assay [2] is NIH3T3. The assay is described as above. Particulars: Five cell lines viability, CellTiter-Glo ATP luminescence, 48-72 h; max response: active compounds read low. The essentials:
as §1

Assay [3] has as its system HACAT. In words: qHTS assay to identify novel small-molecules to repurpose for Merkel cell carcinoma treatment (AID 1296009). Note: nearly all actives have a fitted effect of over 60% in size. Particulars: MCC and control cell lines, CellTiter-Glo viability, 72 h; at 44.8 µM (top of the series) unless noted. The essentials:
(§2)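 Dose-response viability screen; 72 hr exposure at 37 degree celsius; CellTiter-Glo added, 10 min room temperature, luminescence read; RLUs scaled between no-cell and DMSO wells.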
Background: Quantitative high-throughput screening tests each substance at several concentrations.

The subject of a further assay is HEK293T. The description is as above. Particulars: MCC and control cell lines, CellTiter-Glo viability, 72 h; series mostly up to 44.8 µM. The method, boiled down: as §2
The next assay concerns MCC-13. Described as above. To be noted: MCC and control cell lines, CellTiter-Glo viability, 72 h; series mostly up to 46 µM. The essentials:
as §2

In another assay the test system is MCC-26. The description is as above. To be noted: MCC and control cell lines, CellTiter-Glo viability, 72 h; series mostly up to 46 µM. The essentials:
as §2

The next assay has as its system MKL-1. The assay is described as above. Particulars: MCC and control cell lines, CellTiter-Glo viability, 72 h; series mostly up to 46 µM. The method, boiled down:
as §2

Another assay deals with MKL-2. The description is as above. Particulars: MCC and control cell lines, CellTiter-Glo viability, 72 h; series mostly up to 46 µM. The method, boiled down:
as §2

In assay [4] the test system is NIH3T3. Described as above. Particulars: MCC and control cell lines, CellTiter-Glo viability, 72 h; at 44.8 µM (top of the series) unless noted. The essentials:
as §2

A further assay has as its system UISO. Described as above. To be noted: MCC and control cell lines, CellTiter-Glo viability, 72 h; series mostly up to 46 µM. The method, boiled down:
as §2

For the next assay, the system named is WaGa. The assay is described as above. Particulars: MCC and control cell lines, CellTiter-Glo viability, 72 h; series mostly up to 46 µM. The essentials:
as §2

Another assay deals with C33A. In words: Primary qHTS to identify gynecologic anti-cancer compounds using libraries of approved drugs and bioactive compounds (AID 1345084). Note: nearly all actives have a fitted effect of over 55% in size. To be noted: Gynecologic cancer cell panel viability, ATPlite luminescence, 48 h; series mostly up to 57.5 µM. The essentials: (§3)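 In this quantitative HTS, cell killing is estimated from loss of ATP-dependent luciferase light. Cells see five compound concentrations over a 48 h exposure.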

Another assay has as its system Es-2. The assay is described as above. Particulars: Gynecologic cancer cell panel viability, ATPlite luminescence, 48 h; series mostly up to 57.5 µM. The method, boiled down: as §3
Another assay relates to HeLa. The description is as above. To be noted: Gynecologic cancer cell panel viability, ATPlite luminescence, 48 h; series mostly up to 57.5 µM. The method, boiled down: as §3
The next assay deals with CASKI. The assay is described as above. Particulars: Gynecologic cancer cell panel viability, ATPlite luminescence, 48 h; series mostly up to 57.5 µM. The method, boiled down:
as §3

The structures appear in SMILES notation. Values joined by “and” are separate entries in the source; they are usually repeats but may differ in a detail not shown here. Equal entries are not always repeated. Inconclusive results are not listed. A structure can be active in one record and inactive in another. Active and inactive are the calls of the source. Calls come from the whole dose curve; as a rule, active = well fitted curve in the direction sought with a large enough effect; inconclusive = small, poorly fitted or top-dose-only effect, or another doubt; inactive = no such curve, though single readings can be large; an effect the other way counts as inactive or inconclusive.
% is set by controls: 0 for no effect and ±100 for the full control effect; potency is the fitted concentration of half-maximal effect.

As for `COC(=O)[C@@H]1CC2=CC(=O)CC[C@]2(C)[C@@]23O[C@@H]2C[C@@]2(C)[C@H](CC[C@@]24CCC(=O)O4)[C@@H]13`, the max response in the assay on CRL-7250 was -3.2% (inactive). The outcome in the assay on HEK293, in the assay with HaCat [1], in the assay on KB-3-1, in the assay with NIH3T3 [2], in the assay with HACAT [3] and in the assay with NIH3T3 [4] was inactive. Further, the Potency entry in the assay with HEK293T, with MCC-13, in the assay on MCC-26, in the assay with MKL-1, in the assay on MKL-2 and in the assay with UISO was “inactive” throughout. For the same molecule, the Potency entry with WaGa was “inactive”.

Consider `O=C(O)c1ccc(Nc2ncc3c(n2)-c2ccc(Cl)cc2C(c2c(F)cccc2F)=NC3)cc1`, for which the max response in the assay on CRL-7250 is 0.615% (inactive). Further, the molecule was classed as inactive with CRL-7250. The Potency in the assay with HaCat [1] is 9.2 µM (active); in the assay on KB-3-1, 18.7 µM (active) and 5.8 µM (active). The Potency entry in the assay on MKL-2, with UISO, with C33A and in the assay with Es-2 was “inactive” each time.

Consider `C=C(C)[C@@H]1CC[C@]2(C)CC[C@]3(C)[C@H](CC[C@@H]4[C@@]5(C)CC[C@H](O)C(C)(C)[C@H]5CC[C@]43C)[C@@H]12`, for which the max response was -9.28% (inactive) in the assay on CRL-7250 and 8.9% (inactive) with KB-3-1. The molecule was called inactive with HEK293, with HaCat [1], with NIH3T3 [2], in the assay on HACAT [3] and in the assay on NIH3T3 [4]. In addition, the Potency result in the assay with HEK293T, in the assay on MCC-13, in the assay on MCC-26, in the assay on MKL-1, with MKL-2 and in the assay with UISO was “inactive” in each case. Also, the Potency entry with WaGa is “inactive”.

For `NC(=O)c1cccc(-c2cccc(OC(=O)NC3CCCCC3)c2)c1`, the outcome in the assay with CRL-7250, with HaCat [1], in the assay with NIH3T3 [2], with HACAT [3] and with NIH3T3 [4] was inactive. Also, the max response in the assay with HEK293 was -9.31% (inactive); with KB-3-1 it was 6.26% (inactive). Moreover, the Potency result in the assay on MCC-13, with MCC-26, in the assay with MKL-1, with MKL-2, in the assay with UISO and with WaGa was “inactive” throughout.

Take `O=C(O)[C@H](CC(=O)N1C[C@@H]2CCCC[C@H]2C1)Cc1ccccc1`: the molecule was classed as inactive in the assay on CRL-7250, with HaCat [1], in the assay on NIH3T3 [2], with HACAT [3] and with NIH3T3 [4]. Further, the max response in the assay with HEK293 is -4.31% (inactive); in the assay with KB-3-1, 2.32% (inactive). Also, the Potency entry in the assay with MCC-13, in the assay with MCC-26, with MKL-1, in the assay with MKL-2, with UISO and with WaGa was “inactive” throughout.

Consider `CC1(C)[C@H](O[C@H]2O[C@H](C(=O)O)[C@@H](O)[C@H](O)[C@H]2O[C@@H]2O[C@H](C(=O)O)[C@@H](O)[C@H](O)[C@H]2O)CC[C@@]2(C)[C@H]1CC[C@]1(C)[C@H]2C(=O)C=C2[C@H]3C[C@@](C)(C(=O)O)CC[C@]3(C)CC[C@]21C`, for which the max response in the assay on CRL-7250 is -14.3% (inactive); in the assay on HEK293 it was 0.699% (inactive). The result in the assay with HaCat [1], in the assay with KB-3-1, with NIH3T3 [2], in the assay on HACAT [3] and in the assay with NIH3T3 [4] was inactive. The Potency entry with MCC-13, in the assay on MCC-26, with MKL-1, in the assay on MKL-2, in the assay with UISO and with WaGa was “inactive” each time.

Consider `COc1ccc(S(=O)(=O)Nc2cccnc2Nc2ccc(O)cc2)cc1`, for which the Potency is 3.66 µM (active) with CRL-7250; 0.935 µM (active) in the assay on HEK293; 20.9 µM (active) in the assay on HaCat [1]; 332 nM (active) and 820 nM (active) in the assay with KB-3-1; 3.72 µM (active) in the assay with MCC-13; 8.91 µM (active) in the assay on C33A. The results for the Potency with Es-2 and with HeLa were 2.24 µM (active) and 1.78 µM (active), respectively. The max response in the assay on HaCat [1] is -5.46% (inactive).

Consider `CCCCOc1ccc(C(=O)Nc2ccc(F)cc2F)cc1`, for which the max response is -1.1% (inactive) with CRL-7250, 2.49% (inactive) in the assay with HEK293, 0.701% (inactive) in the assay with KB-3-1 and -3.26% (inactive) with NIH3T3 [2]. The call in the assay with CRL-7250, with HaCat [1], in the assay with NIH3T3 [2], in the assay on HACAT [3] and with NIH3T3 [4] was inactive. Moreover, the Potency result with MCC-13, in the assay with MKL-1, in the assay on MKL-2, with UISO, in the assay with WaGa and with C33A was “inactive” throughout. The Potency result with CASKI, with Es-2 and in the assay with HeLa was “inactive” throughout.

For `CC(C)(N)c1ccc(-c2nc3ccccc3nc2-c2ccccc2)cc1`, the Potency in the assay on CRL-7250 is 0.0743 µM (active); in the assay with HEK293, 0.059 µM (active); in the assay with KB-3-1 it was 1.87 µM (active); with NIH3T3 [2], 25.9 µM (active); with WaGa, 18.7 µM (active). Also, the max response is -8.83% (inactive) in the assay with CRL-7250; -35.2% (inactive) and -5.95% (inactive) with HaCat [1]. For the same molecule, the Potency entry in the assay on MCC-13, with MCC-26, in the assay with C33A and in the assay on HeLa was “inactive” in each case.

As to `OC[C@H]1OC(O)C[C@@H](O)[C@H]1O` (stereo partly specified), the outcome in the assay with CRL-7250, with HEK293, in the assay with HaCat [1], with NIH3T3 [2], in the assay on HACAT [3] and in the assay with NIH3T3 [4] was inactive. For the same molecule, the max response in the assay with KB-3-1 is 2.18% (inactive). The Potency entry in the assay on HEK293T, in the assay on MCC-13, in the assay on MCC-26, with MKL-1, in the assay with MKL-2 and in the assay on UISO was “inactive” throughout. The Potency entry with WaGa is “inactive”.

With `C[C@H]1C[C@H]2[C@@H]3CCC4=CC(=O)C=C[C@]4(C)[C@@H]3C(=O)C[C@]2(C)[C@@]1(O)C(=O)CO`, the max response with CRL-7250 is -3.73% (inactive); in the assay on HEK293 it was 3.81% (inactive); in the assay on KB-3-1 it was 4.3% (inactive). Further, the call with HaCat [1], in the assay with NIH3T3 [2], with HACAT [3] and in the assay on NIH3T3 [4] was inactive. Further, the Potency entry in the assay with MCC-13, with MCC-26, with MKL-1, in the assay on MKL-2, in the assay with UISO and in the assay with WaGa was “inactive” each time.

As for `CC1(C)CC(O)CC(C)(C)N1[O]`, the result with CRL-7250, with HEK293, in the assay with HaCat [1] and in the assay with HACAT [3] was inactive. In addition, the max response is 7.14% (inactive) with KB-3-1 and -4% (inactive) with NIH3T3 [2]. For the same molecule, the Potency result with HEK293T, in the assay on MCC-13, with MCC-26, in the assay with MKL-1, in the assay on MKL-2 and in the assay on UISO was “inactive” each time. In addition, the Potency entry with WaGa was “inactive”.

For `NC(=O)c1ncn([C@@H]2O[C@H](CO)[C@@H](O)[C@@H]2O)c1N`, the max response in the assay on CRL-7250 is -3.14% (inactive); with HEK293, 2.62% (inactive); in the assay on KB-3-1, 1.9% (inactive). In addition, the outcome in the assay on HaCat [1], in the assay on NIH3T3 [2], with HACAT [3] and in the assay with NIH3T3 [4] was inactive. The Potency result in the assay with MCC-13, in the assay on MCC-26, with MKL-1, in the assay on MKL-2, in the assay with UISO and with WaGa was “inactive” throughout.

These data come from PubChem BioAssay (NCATS).
